Laboratory results: PubChem BioAssay (EPA / NIEHS)
Records with an inconclusive call do not appear. Activity calls are given as the source filed them. How the source made its calls: active means hit-call score of the fitted dose curve at least 0.9, where 1 is the maximum; inconclusive means response in the unintended direction; inactive means score below 0.9.

assay: ATG_M_19_TRANS: Attagene TRANS-FACTORIAL HepG2 Assay for M19 Transcription Factor (Internal Marker) (AID 2282974); conditions: HepG2 Attagene TRANS-FACTORIAL M19 internal marker reporter
Method: ATG_TRANS is a cell-based, multiplexed-readout assay that uses HepG2, a human liver cell line, with measurements taken at 24 hours after chemical dosing in a 24-well plate.ATG_M_19_TRANS is one of 30 assay component(s) measured or calculated from the ATG_TRANS assay. It is designed to make measurements of mRNA induction, a form of inducible reporter, as detected with fluorescence intensity signals by Reverse transcription polymerase chain reaction (RT-PCR) and Capillary electrophoresis technology.Data from the assay component ATG_M_19_TRANS was analyzed into 1 assay endpoint. This assay endpoint, ATG_M_19_TRANS, was analyzed in the positive analysis fitting direction relative to DMSO as the negative control and baseline of activity. Using a type of inducible reporter, measures of mRNA for gain-of-signal activity can be used to understand the background control at the transcription factor-level as they relate to the gene . Furthermore, this assay endpoint can be referred to as a secondary readout, because this assay has produced multiple assay endpoints where this one serves a background control function. To generalize the intended target to other relatable targets, this assay endpoint is annotated to the background measurement intended target family, where the subfamily is internal marker.
Human liver HepG2 cells are transiently transfected with multiple reporter transcription units (MRTUs) in 6-well plates using FuGene 6 reagent (Roche; 3 ml FuGene/1 mg DNA). The MRTU constructs are regulated by a cis-regulating element (promoter). […] A major difference between the CIS and TRANS system is that in CIS activities of endogenous TFs are measured, whereas the TRANS assay evaluates changes in activities of exogenous, chimeric NR-Gal4 proteins. […] At the end of 24 hour incubation, total RNA was isolated using TriZol reagent (Invitrogen). The isolated RNA is then reverse-transcribed using oligo(dT) primer and Mo-MLV reverse transcriptase (Invitrogen) with DNAse I (Ambion) treatment for 30 min. The one-tenth of the produced cDNA was amplified by PCR using Taq DNA polymerase (Invitrogen) and two reporter sequence-specific primers. The PCR products were fluorescently labeled by primer extension with 6-arboxyfluorescein (6-FAM) 5'-labeled reporter sequence-specific primer (2 min at 95 C, 20 s at 68 C and 10 min at 72 C) and these products were digested with 5U of HpaI (New England Biolabs) for 2h at 37 C. The fragments were purified using Qiaquick PCR columns (Qiagen), analyzed on an ABI 3130xL genetic analyzer (Applied Biosystems) with peak positions identified by using a set of X-rhodamine (ROX)-labeled MapMarker1000 molecular weight standards (BioVentures). The raw capillary electrophoresis data was processed using Attagraph software (Attagene).

outcome, inactive:
CN(CCO)S(=O)(=O)C(F)(F)C(F)(F)C(F)(F)C(F)(F)C(F)(F)C(F)(F)C(F)(F)C(F)(F)F
C=CC(=C)CC/C=C(\C)CCC=C(C)C
CCOC=C(C(=O)OCC)C(=O)OCC
CC(C)(C)c1ccc(CCC=O)cc1
COc1cccc(O)c1
OCC(CO)(CBr)CBr
FC(F)=C(F)C(F)(F)C(F)(F)C(F)(F)C(F)F
CCCCCCCCC(C)=O
O=CC(F)(F)C(F)(F)C(F)(F)F
FC(F)(F)C1(F)C(F)(F)C(F)(F)C(F)(F)C1(F)F
NNc1nc(-c2ccc([N+](=O)[O-])cc2)cs1
O=S(=O)(O)C(F)(F)C(F)(F)C(F)(F)C(F)(F)C(F)(F)C(F)(F)C(F)(F)C(F)(F)C(F)(F)C(F)(F)F
O=C(F)C(F)(F)C(F)(F)C(F)(F)C(F)F
FCOC(C(F)(F)F)C(F)(F)F
O=C(CCCN1CCC(O)(c2ccc(Cl)cc2)CC1)c1ccc(F)cc1
CC(=O)Nc1ccc(S(N)(=O)=O)cc1
CCN(CC)CC
O=S(=O)(O)c1ccc2cc(O)ccc2c1
O=c1cc(-c2ccccc2)oc2ccc3ccccc3c12
CCC(=O)O
O=P(O)(O)CCC(F)(F)C(F)(F)C(F)(F)C(F)(F)C(F)(F)C(F)(F)F
CC(C)c1c(C(=O)Nc2ccccc2)c(-c2ccccc2)c(-c2ccc(F)cc2)n1CC[C@@H](O)C[C@@H](O)CC(=O)O
Clc1ccc(Nc2nnc(Cc3ccncc3)c3ccccc23)cc1
NCc1cccc(CN)c1
Nc1ccn([C@@H]2O[C@H](CO)[C@@H](O)C2O)c(=O)n1 (stereo not given in full)
CCCCCCCCCCCCCC[n+]1ccccc1
CCC(=O)C=Cc1ccc(OC)cc1
CC1=CC(=O)c2ccccc2C1=O
c1ccc2c(c1)CCC2
CCCC=O
C=C(c1ccc(C(=O)O)cc1)c1cc2c(cc1C)C(C)(C)CCC2(C)C
CCCCCCCCCCCCCCCC(=O)OC
NNC(=O)CCCCC(=O)NN
CC(C)(c1ccc(Oc2ccc(N)cc2)cc1)c1ccc(Oc2ccc(N)cc2)cc1
COC(=O)CC(C(C)=O)C(=O)OC (stereo not given)
O=C(OC(=O)C(F)(F)C(F)(F)F)C(F)(F)C(F)(F)F
CC(=O)CC(C)C
CCc1ccccc1O
Cc1ccc(C(=O)c2ccccc2)cc1
CCCCCCCCCCCC(=O)O
